Drawing on PubChem BioAssay, this text covers outcome and activation for 39 compounds.

The source made the active and inactive calls.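 Rule for the calls, unless noted: active = compound raising the membrane signal above positive-control mean plus 3 SD in both repeats, and a primary screen hit; inactive = the rest.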

For one test, the target named is Short transient receptor potential channel 6 (Mus musculus) (UniProt Q61143). The experiment in a line: positive modulators of mouse TRPC6 channel – HEK293 cells, membrane potential dye, duplicate, selectivity assay for TRPC4 potentiator project, confirmation (AID 434952). Conditions: HEK293 TRPC6, membrane potential dye fluorescence, at 10 µM, maximal acetylcholine added after compound; hits give high values.
Sequence of Short transient receptor potential channel 6 (Mus musculus) (Q61143 whole entry, looked up): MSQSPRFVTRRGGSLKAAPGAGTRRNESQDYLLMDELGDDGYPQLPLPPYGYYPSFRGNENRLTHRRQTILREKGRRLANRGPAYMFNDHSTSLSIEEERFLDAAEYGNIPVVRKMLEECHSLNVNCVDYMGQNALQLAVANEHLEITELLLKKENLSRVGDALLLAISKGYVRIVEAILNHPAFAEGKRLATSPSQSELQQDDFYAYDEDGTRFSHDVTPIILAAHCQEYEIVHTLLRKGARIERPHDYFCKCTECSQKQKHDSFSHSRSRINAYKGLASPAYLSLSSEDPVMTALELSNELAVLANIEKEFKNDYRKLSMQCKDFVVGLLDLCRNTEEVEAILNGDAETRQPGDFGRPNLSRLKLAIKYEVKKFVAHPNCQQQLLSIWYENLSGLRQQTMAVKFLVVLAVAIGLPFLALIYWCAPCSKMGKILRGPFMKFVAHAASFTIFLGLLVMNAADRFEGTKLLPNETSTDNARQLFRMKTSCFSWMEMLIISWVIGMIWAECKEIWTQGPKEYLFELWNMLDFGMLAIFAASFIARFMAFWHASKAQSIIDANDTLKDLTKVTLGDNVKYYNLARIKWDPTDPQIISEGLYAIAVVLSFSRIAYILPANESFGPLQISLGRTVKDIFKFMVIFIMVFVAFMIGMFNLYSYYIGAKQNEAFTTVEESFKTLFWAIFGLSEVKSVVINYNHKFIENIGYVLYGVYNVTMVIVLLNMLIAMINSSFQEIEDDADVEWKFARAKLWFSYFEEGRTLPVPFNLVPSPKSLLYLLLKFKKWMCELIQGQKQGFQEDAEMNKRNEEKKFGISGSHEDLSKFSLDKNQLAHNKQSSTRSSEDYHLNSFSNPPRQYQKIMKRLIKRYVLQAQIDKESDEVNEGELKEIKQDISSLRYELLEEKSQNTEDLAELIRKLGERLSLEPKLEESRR
In the case of `CN(CCCNC(=O)CCCOc1cc(=O)n(C)c2ccccc12)Cc1ccccc1`, the outcome was inactive.

As to `CCOc1ccccc1C(=O)NCCc1cnc[nH]1`, the result was inactive.

As to `Cc1ccccc1-n1c(=O)c2c(n3cnnc13)-c1ccccc1CC21CCCCC1`, the result was inactive.

Take `CN(C)S(=O)(=O)N1CCC(CCCC2CCN(S(=O)(=O)N(C)C)CC2)CC1`: the outcome was inactive.

For the compound `O=C(Nc1ccnn1C1CCN(Cc2cc3ccccc3[nH]2)CC1)C1CCOC1` (stereo not drawn), the outcome was inactive.

Regarding `C=CCOc1ccc(CN(C)Cc2nc3cc(C(F)(F)F)ccc3c(=O)[nH]2)cc1`, the outcome was inactive.

Regarding `Cc1ccc(C(=O)C[n+]2cccc3cc(C)ccc32)cc1`, the result was inactive.

For `CN(C)CCCN(C(=O)CCc1ccccc1)c1nc2ccc(F)cc2s1`, the result was inactive.

For the compound `CC(=O)n1cc([C@@H]2C=C(C(=O)NCc3ccccc3)O[C@H](OCc3ccc(CO)cc3)C2)c2ccccc21`, the result was inactive.

Take `O=C(O)CCCN1C(=O)/C(=C\c2ccc(-c3nc4ccccc4s3)o2)SC1=S`: the outcome was inactive.

Turning to `CCOCCCn1c(=S)[nH]c2cc(C(=O)NCCCN(CC)CC)ccc2c1=O`, the outcome was inactive.

On to `O=C(NCc1ccccc1)c1ccc(S(=O)(=O)Nc2cccc(C(F)(F)F)c2)cc1`, for which the result was inactive.

For `CCOC(=O)C1CCCN(C(=O)CCCn2nnnc2CN2CCOCC2)C1` (stereo not drawn), the outcome was inactive.

`COc1cc(OC)c2c(-c3ccccc3)cc(=O)oc2c1C(CCN1CCCCC1)c1ccc(N(C)C)cc1` (stereo not drawn): the result was inactive.

As for `CCCCCCCCCC[n+]1cccc2c3ccccc3ccc21`, the outcome was inactive.

As to `CC(C)NS(=O)(=O)c1ccc(NC(=O)C(C)Oc2ccc(C(=O)c3ccccc3)cc2)cc1` (stereo not drawn), the result was inactive.

As to `Cc1ccc(C(=O)NNC(=O)C2CSC3(C)CCC(=O)N23)cc1` (stereo not drawn), the outcome was inactive.

Turning to `CCCc1nc2oc3c(NCCCN(C)C)ncnc3c2c2c1CCCC2`, the result was inactive.

Take `CCc1nc2ccccc2n1Cc1ccccc1F`: the result was inactive.

For `O=C(Cc1ccccc1)Nc1cccc(NC(=O)c2cccs2)c1`, the outcome was inactive.

Consider `CCCCN(CC)CCCNC(=O)c1cc2cc3ccc(C)cc3nc2o1`, for which the outcome was inactive.

For `O=C1C=CC(=O)N1CCNc1ncc(C(F)(F)F)cc1Cl`, the result was inactive.

As to `Cc1cc(NC(=O)CSCC(=O)Nc2ccc(Cl)c(C(F)(F)F)c2)no1`, the outcome was inactive.

As for `Cc1ccc2c(c1)C1CN(C)CCC1N2C(=S)NC(=O)c1ccc(Br)cc1` (stereo not drawn), the outcome was inactive.

As to `CCc1nc2ccccc2n1Cc1ccc(F)cc1`, the result was inactive.

As to `CCN(CC)CCSc1nnc2c3ccccc3n(Cc3ccccc3)c2n1`, the outcome was inactive.

Turning to `CCN1C2=NCCCN2c2cc(C)c(C)cc21`, the result was inactive.

In the case of `Cc1cc(C)c2c(=O)n(CC(=O)Nc3cccc(Cl)c3C)sc2n1`, the result was inactive.

Consider `COc1cc(C2(c3ccc(O)c(OC)c3)C(=O)Nc3c(C)cc(Br)cc32)ccc1O`, for which the outcome was inactive.

In the case of `COc1ccc(CC2(CO)CCN(C/C=C/c3ccccc3OC)CC2)cc1`, the outcome was inactive.

For the compound `Cc1nn(-c2cc(C(F)(F)F)ccc2Cl)c2nc(C(Cl)(Cl)Cl)[nH]c(=O)c12`, the outcome was inactive.

In the case of `Cc1ccc(C(=O)O)cc1N=Cc1cc(Br)cc(Br)c1O`, the outcome was inactive.

Turning to `CCOc1ccc(N=CNc2ccc(OCC)cc2)cc1`, the outcome was inactive.

With `CCN(CC)c1ncnc2sc3c(c12)CCC3`, the result was inactive.

Take `COc1ccc(NS(=O)(=O)c2ccc3ccccc3c2)c2ncccc12`: the result was inactive.

For `CCN1CCN(CCC(=O)Nc2ccccc2OC)CC1`, the outcome was inactive.

Regarding `COc1cc(NC(=O)CSc2ncnc3sc4c(c23)CCC(C)C4)c(C(=O)O)cc1OC` (stereo not drawn), the outcome was inactive.

In the case of `Cc1[nH]nc(-c2ccc(O)cc2O)c1-c1nc2ccccc2s1`, the result was inactive.

With `CC1CCC2C(C1)c1sc(=O)[nH]c1SC2(C)C` (stereo not drawn), the result was inactive.

In a further test the target is Short transient receptor potential channel 4 (Mus musculus) (UniProt Q9QUQ5). Nature of the test: calcium flux activators in TRPC4/5HT1a cells, counter-screen for TRPC4 activator project, cell-based, second counter screen, HEK293 TRPC4/5HT1a, Fluo-4 (AID 434977;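 active = calcium signal rise above buffer-control mean plus 5 SD in both duplicates, and also a hit in the primary screen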;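 for activation: plate controls were assay buffer for no effect and maximal serotonin response for full effect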). Conditions: Fluo-4 calcium flux, at 10 µM; hits give high values.
With `CN(CCCNC(=O)CCCOc1cc(=O)n(C)c2ccccc12)Cc1ccccc1`, the result was inactive.

As to `CCOc1ccccc1C(=O)NCCc1cnc[nH]1`, the result was inactive.

As for `Cc1ccccc1-n1c(=O)c2c(n3cnnc13)-c1ccccc1CC21CCCCC1`, the outcome was inactive.

Consider `CN(C)S(=O)(=O)N1CCC(CCCC2CCN(S(=O)(=O)N(C)C)CC2)CC1`, for which the result was inactive.

Take `O=C(Nc1ccnn1C1CCN(Cc2cc3ccccc3[nH]2)CC1)C1CCOC1` (stereo not drawn): the outcome was inactive.

As for `C=CCOc1ccc(CN(C)Cc2nc3cc(C(F)(F)F)ccc3c(=O)[nH]2)cc1`, the result was inactive.

Regarding `Cc1ccc(C(=O)C[n+]2cccc3cc(C)ccc32)cc1`, the result was inactive.

Turning to `CN(C)CCCN(C(=O)CCc1ccccc1)c1nc2ccc(F)cc2s1`, the outcome was inactive.

Turning to `CC(=O)n1cc([C@@H]2C=C(C(=O)NCc3ccccc3)O[C@H](OCc3ccc(CO)cc3)C2)c2ccccc21`, the result was inactive.

In the case of `O=C(O)CCCN1C(=O)/C(=C\c2ccc(-c3nc4ccccc4s3)o2)SC1=S`, the result was inactive.

For the compound `CCOCCCn1c(=S)[nH]c2cc(C(=O)NCCCN(CC)CC)ccc2c1=O`, the outcome was inactive.

Regarding `O=C(NCc1ccccc1)c1ccc(S(=O)(=O)Nc2cccc(C(F)(F)F)c2)cc1`, the result was inactive.

`CCOC(=O)C1CCCN(C(=O)CCCn2nnnc2CN2CCOCC2)C1` (stereo not drawn): the outcome was inactive.

Regarding `COc1cc(OC)c2c(-c3ccccc3)cc(=O)oc2c1C(CCN1CCCCC1)c1ccc(N(C)C)cc1` (stereo not drawn), the activation was 38.3% (active).

In the case of `CCCCCCCCCC[n+]1cccc2c3ccccc3ccc21`, the result was inactive.

Regarding `CC(C)NS(=O)(=O)c1ccc(NC(=O)C(C)Oc2ccc(C(=O)c3ccccc3)cc2)cc1` (stereo not drawn), the outcome was inactive.

For the compound `Cc1ccc(C(=O)NNC(=O)C2CSC3(C)CCC(=O)N23)cc1` (stereo not drawn), the result was inactive.

For the compound `CCCc1nc2oc3c(NCCCN(C)C)ncnc3c2c2c1CCCC2`, the result was inactive.

Take `CCc1nc2ccccc2n1Cc1ccccc1F`: the outcome was inactive.

Consider `O=C(Cc1ccccc1)Nc1cccc(NC(=O)c2cccs2)c1`, for which the result was inactive.

As for `CCCCN(CC)CCCNC(=O)c1cc2cc3ccc(C)cc3nc2o1`, the outcome was inactive.

On to `O=C1C=CC(=O)N1CCNc1ncc(C(F)(F)F)cc1Cl`, for which the outcome was inactive.

Take `Cc1cc(NC(=O)CSCC(=O)Nc2ccc(Cl)c(C(F)(F)F)c2)no1`: the result was inactive.

Take `Cc1ccc2c(c1)C1CN(C)CCC1N2C(=S)NC(=O)c1ccc(Br)cc1` (stereo not drawn): the outcome was inactive.

Turning to `CCc1nc2ccccc2n1Cc1ccc(F)cc1`, the result was inactive.

Turning to `CCN(CC)CCSc1nnc2c3ccccc3n(Cc3ccccc3)c2n1`, the result was inactive.

Take `CCN1C2=NCCCN2c2cc(C)c(C)cc21`: the result was inactive.

Take `Cc1cc(C)c2c(=O)n(CC(=O)Nc3cccc(Cl)c3C)sc2n1`: the result was inactive.

With `COc1cc(C2(c3ccc(O)c(OC)c3)C(=O)Nc3c(C)cc(Br)cc32)ccc1O`, the outcome was inactive.

With `COc1ccc(CC2(CO)CCN(C/C=C/c3ccccc3OC)CC2)cc1`, the outcome was inactive.

Regarding `Cc1nn(-c2cc(C(F)(F)F)ccc2Cl)c2nc(C(Cl)(Cl)Cl)[nH]c(=O)c12`, the result was inactive.

For `Cc1ccc(C(=O)O)cc1N=Cc1cc(Br)cc(Br)c1O`, the result was inactive.

For `CCOc1ccc(N=CNc2ccc(OCC)cc2)cc1`, the result was inactive.

Take `CCN(CC)c1ncnc2sc3c(c12)CCC3`: the outcome was inactive.

Take `COc1ccc(NS(=O)(=O)c2ccc3ccccc3c2)c2ncccc12`: the outcome was inactive.

Take `CCN1CCN(CCC(=O)Nc2ccccc2OC)CC1`: the result was inactive.

As for `COc1cc(NC(=O)CSc2ncnc3sc4c(c23)CCC(C)C4)c(C(=O)O)cc1OC` (stereo not drawn), the result was inactive.

Turning to `Cc1[nH]nc(-c2ccc(O)cc2O)c1-c1nc2ccccc2s1`, the outcome was inactive.

Turning to `CC1CCC2C(C1)c1sc(=O)[nH]c1SC2(C)C` (stereo not drawn), the result was inactive.
